Screens deposited in PubChem BioAssay by National Center for Advancing Translational Sciences (NCATS).
PI5P4Ka inh: PI5P4K alpha (human) kinase inhibition | P48426 | AID 652105 | PI5P4Kalpha enzyme, ADP-Glo luminescence, 60 min; active compounds read low | max response, % | actives 1.2% (n = 330,000); active = max response of -50% or lower; inconclusive = between -30% and -50%; inactive = -30% or higher; also: value at the top dose of about 77 µM
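Human PI5P4Kalpha with substrate in 0.038 M HEPES pH 7.4, 0.28 mM EGTA, 0.1% CHAPS, 5% DMSO; reaction started with 5 microM ATP (final), 60 min at room temperature. ADP formed read by ADP-Glo luminescence.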
Pin1 inh: blocks the human prolyl isomerase Pin1; Q13526; AID 504891; Pin1 FP peptide displacement, HiFluor488, 10 min; actives 0.009% (n = 390,000); Potency, µM (series often up to 115 µM), for inactives: top-dose activity, negative = inhibition, usual class: inhibitors; active = well fitted inhibition curve with a large enough effect in the polarisation, with a control signal flat, not every such curve was filed as active; inconclusive = small, poorly fitted or top-dose-only effect, or effect the other way, or a change in a side signal; inactive = no such curve, though single readings can be large or run the other way; the % refers to the polarisation; also: potency is read from the fitted curve at half-maximal effect
Target sequence (Q13526 whole entry, looked up): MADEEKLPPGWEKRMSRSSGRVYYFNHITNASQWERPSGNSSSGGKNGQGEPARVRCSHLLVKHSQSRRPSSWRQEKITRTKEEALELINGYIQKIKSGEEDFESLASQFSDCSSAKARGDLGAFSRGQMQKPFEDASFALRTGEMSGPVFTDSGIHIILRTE
PI4K2A inh: inhibitors of human PI4K2A. Q9BTU6. purified PI4K2A, ADP-Glo luminescence, 1 h; active compounds read low. activity change, negative = inhibition, % at 76.9 µM. actives 0.13% (n = 420,000). AID 1346378; in the data active = activity change below about -50%; inconclusive = mostly about -30% to -49%;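 also: -100% = wells without enzyme as full effect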
Target sequence (Q9BTU6 whole entry, looked up): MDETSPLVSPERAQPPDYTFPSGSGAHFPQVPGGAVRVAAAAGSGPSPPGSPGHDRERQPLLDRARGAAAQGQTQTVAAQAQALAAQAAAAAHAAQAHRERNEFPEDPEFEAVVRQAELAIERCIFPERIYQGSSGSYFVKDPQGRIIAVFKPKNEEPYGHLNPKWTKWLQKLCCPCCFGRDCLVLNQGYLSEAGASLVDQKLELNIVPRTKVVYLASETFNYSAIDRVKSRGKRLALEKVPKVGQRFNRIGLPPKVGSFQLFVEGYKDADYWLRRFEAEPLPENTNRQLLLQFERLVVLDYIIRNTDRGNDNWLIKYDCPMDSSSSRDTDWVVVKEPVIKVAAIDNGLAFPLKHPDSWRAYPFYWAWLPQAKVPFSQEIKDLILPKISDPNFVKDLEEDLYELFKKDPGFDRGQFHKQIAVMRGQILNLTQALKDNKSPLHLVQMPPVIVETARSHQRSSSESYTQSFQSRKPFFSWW
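PI4K2A activity was measured by ADP-Glo luminescence: enzyme (4 ug/mL stock) and phosphatidylinositol (1.2 mM stock) in Tris pH 7.5/MgCl2/EGTA/Triton X-100 buffer were reacted with ATP (300 microM stock) for one hour at ambient temperature.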
Tb PGK inh: blocks T. brucei phosphoglycerate kinase; PGK/GAPDH coupled, Kinase-Glo luminescence, 60 min; Potency, µM (titrated, usually from 57.5 µM), without a hit: top-dose activity change, negative = inhibition, usual class: inhibitors; actives 0.043% (n = 380,000); AID 602233; also: potency is read from the fitted curve at half-maximal effect; nearly all actives have a fitted effect of over 60% in size
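Luminescent ATP detection (Kinase-Glo Plus) follows a 60-minute room-temperature incubation, with wells lacking PGK as controls. Buffer: 100 mM TEA (pH 7.6), 5 mM MgCl2, 0.01% Tween-20. Coupling enzyme GAPDH (100 nM final) supplies unstable 1,3-BPG in-well.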
Tb PFK inh: inhibitors of T. brucei phosphofructokinase | O15648 | T. brucei PFK, ADP-Glo luminescence | Potency, µM (top dose mostly 57.5 µM), for the others: top-dose activity, negative = inhibition, actives largely listed as inhibitors | actives 0.17% (n = 330,000);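 also: potency is read from the fitted curve at half-maximal effect; 0% = uninhibited 1x PFK enzyme wells and -100% = no-enzyme wells; nearly all actives have a fitted effect of over 60% in size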
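ADP-Glo luminescence quantified ADP after 45 min at room temperature, with 1.25 nM T. brucei PFK, 0.1 mM ATP and 0.5 mM fructose-6-phosphate in pH 8.0 TEA buffer. qHTS titrations up to 57 µM; curves classified by quality.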
* = called active by the depositor. The full list was thinned out, with hits kept by preference. Unless noted, calls follow the shape of the dose curve; as a rule, active = well fitted curve in the direction sought with a large enough effect; inconclusive = small, poorly fitted or top-dose-only effect, or another doubt; inactive = no such curve, though single readings can be large; an effect the other way counts as inactive or inconclusive. Unless noted, % is scaled to controls: 0 for no effect and ±100 for the full control effect.

`C=C(C)C(=O)Nc1cccc(C2=NOC3(C2)C[C@@H](C(N)=O)N(C(=O)c2cc([N+](=O)[O-])cc([N+](=O)[O-])c2)C3)c1` (stereo partly specified) gave PI5P4Ka inh -15, Pin1 inh -1%, PI4K2A inh -2, Tb PGK inh 18µM* and Tb PFK inh inconclusive.
`CN(C(=S)NC(=O)c1ccc(Cl)cc1)C1CCCCC1` gave PI5P4Ka inh -98*, Pin1 inh inconclusive, PI4K2A inh 0, Tb PGK inh 2% and Tb PFK inh inconclusive.
For O=C1NNC(c2ccccc2)=N/C1=C\c1ccco1 the results were PI5P4Ka inh -53*, Pin1 inh -2%, PI4K2A inh 6, Tb PGK inh -6% and Tb PFK inh -3%.
Screening CCN(CC)S(=O)(=O)c1ccc(N2CCOCC2)c(NC(=O)c2c3c(nc4ccccc24)CCC3)c1 returned PI5P4Ka inh -59*, Pin1 inh inconclusive, PI4K2A inh -13, Tb PGK inh -8% and Tb PFK inh -19%.
Screening O=S(=O)(c1ccc(-c2n[nH]c(=S)o2)cc1)N1CCCCC1 returned PI5P4Ka inh -77*, Pin1 inh -1%, PI4K2A inh 5, Tb PGK inh inactive and Tb PFK inh 0%.
For CCCc1cc(=O)[nH]c2nnc(SCC(=O)Nc3nccs3)n12 the results were PI5P4Ka inh -6, Pin1 inh -1%, PI4K2A inh -5, Tb PGK inh -5% and Tb PFK inh 5%.
`COc1cc(/C=C2\NC(=S)N(C)C2=O)ccc1O` gave PI5P4Ka inh -5, Pin1 inh inconclusive, PI4K2A inh -3, Tb PGK inh inactive and Tb PFK inh -1%.
For CC1(C)O[C@@H]2[C@H](O1)[C@@H](CO)O[C@H]2n1cnc2c(N)ncnc21 the results were PI5P4Ka inh -5, Pin1 inh 6%, PI4K2A inh -52*, Tb PGK inh -8% and Tb PFK inh 3%.
Screening N#CCC(=O)Nc1ccc(C(=O)OCC(=O)NC(=O)NCc2ccco2)cc1 returned PI5P4Ka inh -55*, Pin1 inh inconclusive, PI4K2A inh -12, Tb PGK inh 5% and Tb PFK inh 13%.
Screening O=[N+]([O-])c1cc(/C=N\Nc2nc(-c3ccccc3)cs2)ccc1O returned PI5P4Ka inh -63*, Pin1 inh inconclusive, PI4K2A inh -9, Tb PGK inh -5% and Tb PFK inh 16%.
`CC(=O)c1ccc(Cc2cnc(N)s2)cc1` gave PI5P4Ka inh 0, Pin1 inh 1%, PI4K2A inh -4, Tb PGK inh -6% and Tb PFK inh 0%.
`CCOC(=O)C(NC(=O)CC)(Nc1ccc(S(=O)(=O)Nc2onc(C)c2C)cc1)C(F)(F)F` (stereo unspecified) gave PI5P4Ka inh 6, Pin1 inh 7%, PI4K2A inh 0, Tb PGK inh 6% and Tb PFK inh 16%.
N#CC1=C2SCC(O)(c3ccccc3)N2C(=O)CC1c1cccs1 (stereo unspecified) was read as Pin1 inh inconclusive, PI4K2A inh -2, Tb PGK inh inactive and Tb PFK inh 7%.
For CC(=O)Nc1cccc(/C(C)=N/NC(=O)c2cccs2)c1 the results were PI5P4Ka inh 0, Pin1 inh -5%, PI4K2A inh -8, Tb PGK inh 0% and Tb PFK inh -1%.
Screening CCOc1ccc(NC(=O)C2Cc3ccccc3CN2S(=O)(=O)CC)cc1 (stereo unspecified) returned PI5P4Ka inh inconclusive, Pin1 inh 0%, PI4K2A inh -5, Tb PGK inh inactive and Tb PFK inh 0%.
`CCOc1ccc(NS(=O)(=O)c2ccc(N)cc2)cc1` gave Pin1 inh 3%, PI4K2A inh 6, Tb PGK inh -1% and Tb PFK inh -6%.
For Nc1ccccc1Sc1ccc(C(=O)c2ccccc2C(=O)O)cc1[N+](=O)[O-] the results were PI5P4Ka inh -66*, Pin1 inh -5%, PI4K2A inh -3, Tb PGK inh inactive and Tb PFK inh -4%.
Screening COc1cc(/C=C2/SC(=O)NC2=O)ccc1OC(=O)c1ccco1 returned PI5P4Ka inh -17, Pin1 inh 30%, PI4K2A inh 1, Tb PGK inh -9% and Tb PFK inh -2%.
Screening Nc1ccc(-c2nc3ccc(C(=O)O)cc3s2)cc1 returned PI5P4Ka inh -22, Pin1 inh 2%, PI4K2A inh -26, Tb PGK inh inconclusive and Tb PFK inh 0%.
For C#CCOCCOCCOCCNc1nc(N2CCOCC2)nc(N2CCN(C(=O)[C@H](Cc3cc4ccccc4[nH]3)n3cc([C@@H](N)C(C)CC)nn3)CC2)n1 (stereo partly specified) the results were PI5P4Ka inh 2, Pin1 inh -4%, PI4K2A inh -1, Tb PGK inh 11% and Tb PFK inh 0%.
Screening Cc1c(Cl)cnc(NC(=O)COC(=O)/C=C/c2ccco2)c1Cl returned PI5P4Ka inh -56*, PI4K2A inh -20, Tb PGK inh 1% and Tb PFK inh inconclusive.
Screening O=C(O)c1cc2ccccc2c2c1C(=O)c1ccccc1-2 returned PI5P4Ka inh -14, PI4K2A inh -2 and Tb PGK inh -7%.
For Cc1cc(=O)[nH]c(SCC(=O)c2ccccc2)c1C#N the results were PI5P4Ka inh -5, Pin1 inh inconclusive, PI4K2A inh -1, Tb PGK inh 1% and Tb PFK inh 3%.
Screening CCOc1cc(/C=C2\C(=O)ON=C2c2ccccc2)ccc1OC returned PI5P4Ka inh -63*, Pin1 inh -9%, PI4K2A inh 8, Tb PGK inh -4% and Tb PFK inh 9%.
`CN(C)S(=O)(=O)c1cccc(NC(=S)N/N=C/c2cc(Br)ccc2O)c1` gave PI5P4Ka inh -61*, Pin1 inh inconclusive, PI4K2A inh 8, Tb PGK inh 3% and Tb PFK inh -6%.
For COc1cc(/C=C2\C(=O)ON=C2c2ccccc2)cc(OC)c1OC the results were PI5P4Ka inh -25, Pin1 inh 1%, PI4K2A inh 7, Tb PGK inh -3% and Tb PFK inh -5%.
C#CCOCCOCCOCCNc1nc(N2CCN(C(=O)CCCCCCCCCCNC(=O)[C@@H](CCSC)n3cc(CCO)nn3)CC2)nc(N2CCN(C(=O)CCCCCCCCCCNC(=O)[C@H](CCCN=C(N)N)n3cc(C[C@@H](C)CC)nn3)CC2)n1 was read as PI5P4Ka inh -79*, Pin1 inh 244%, PI4K2A inh -1, Tb PGK inh -2% and Tb PFK inh inconclusive.
`C/C(=N\NC(=O)c1cc2ccccc2cc1O)c1ccc(C)o1` gave PI5P4Ka inh -61*, Pin1 inh 22%, PI4K2A inh -2, Tb PGK inh -5% and Tb PFK inh -15%.
For O=C(O)C1C2C=CC(C3CC23)C1C(=O)N1CCc2ccccc21 (stereo unspecified) the results were Pin1 inh 1%, PI4K2A inh 0, Tb PGK inh -4% and Tb PFK inh 1%.
`S=C(SSC(=S)N1CCOCC1)N1CCOCC1` gave PI5P4Ka inh -88* and PI4K2A inh 2.
`CCOc1ccc(C(C)=O)cc1COc1ccc(-c2nnco2)cc1` gave PI5P4Ka inh -2, Pin1 inh 1%, PI4K2A inh 1, Tb PGK inh 2% and Tb PFK inh -2%.
Cc1ccc(C(=O)Oc2ccc(C(=O)COC(=O)C3CC(=O)N(Cc4ccco4)C3)cc2)cc1 (stereo unspecified) was read as PI5P4Ka inh inconclusive, Pin1 inh 59%, PI4K2A inh -24, Tb PGK inh inconclusive and Tb PFK inh -17%.
